# Columns and labels:
# ETS1 [1] = molecular target: T1, ETS1 (UniProt P14921); test: ETS1 binding intensity (PBM fluorescence), ETS1 alone (arbitrary fluorescence units); higher = stronger binding; conditions: ETS1 concentration 1 nM; RUNX1 concentration 0 nM
# T1 sequence: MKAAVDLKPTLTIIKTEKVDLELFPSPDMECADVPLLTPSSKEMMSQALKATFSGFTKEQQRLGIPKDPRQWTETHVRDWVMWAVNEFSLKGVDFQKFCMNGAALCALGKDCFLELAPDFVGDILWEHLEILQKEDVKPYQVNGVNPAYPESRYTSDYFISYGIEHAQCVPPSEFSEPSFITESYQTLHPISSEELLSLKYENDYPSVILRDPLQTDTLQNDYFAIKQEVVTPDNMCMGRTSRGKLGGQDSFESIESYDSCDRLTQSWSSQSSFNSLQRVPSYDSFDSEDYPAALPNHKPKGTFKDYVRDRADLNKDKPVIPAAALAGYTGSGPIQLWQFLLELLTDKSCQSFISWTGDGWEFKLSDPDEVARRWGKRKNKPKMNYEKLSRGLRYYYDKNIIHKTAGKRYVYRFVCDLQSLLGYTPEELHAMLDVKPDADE
# RUNX1 [2] = molecular target: RUNX1 (UniProt Q01196); test: RUNX1 binding intensity (PBM fluorescence), RUNX1 alone (arbitrary fluorescence units); higher = stronger binding; conditions: RUNX1 concentration 2 nM; ETS1 concentration 0 nM
# Description: (§1)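 Cooperative gcPBM on 36-bp genomic probes with neighbouring ETS1 and RUNX1 sites. Recombinant human RUNX1 (2 nM) was incubated alone or with ETS1 (25 nM) and detected with anti-RUNX1 antibody plus Alexa488 secondary. Values are medians over 4 replicate spots; the RUNX1+ETS1 data were normalised to the RUNX1-only data. The probes sit in constant array flanks that are not printed.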
# ETS1 [3] = molecular target: T1, ETS1; test: ETS1 binding intensity (PBM fluorescence) in presence of RUNX1, normalised to ETS1-only experiment (arbitrary fluorescence units); higher = stronger binding; conditions: ETS1 concentration 1 nM; RUNX1 concentration 25 nM
# RUNX1 [4] = molecular target: RUNX1 (UniProt Q01196); test: RUNX1 binding intensity (PBM fluorescence) in presence of ETS1, normalised to RUNX1-only experiment (arbitrary fluorescence units); higher = stronger binding; conditions: RUNX1 concentration 2 nM; ETS1 concentration 25 nM
# Description: as §1
# 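Throughout, for RUNX1 binding intensity (PBM fluorescence) in presence of ETS1, normalised to RUNX1-only experiment: Full-length recombinant human ETS1 or RUNX1 bound to double-stranded 36-bp genomic probes on microarrays, detected by protein-specific primary antibody and Alexa488 secondary, spot fluorescence as median of four replicate spots.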
# 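Throughout, for RUNX1 binding intensity (PBM fluorescence), RUNX1 alone: Full-length recombinant human RUNX1 bound to double-stranded 36-bp genomic probes on a high-density microarray, scored as Alexa488 fluorescence per spot via anti-RUNX1 antibody, median of four replicate spots.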
# RUNX1, sequence (Q01196 whole entry): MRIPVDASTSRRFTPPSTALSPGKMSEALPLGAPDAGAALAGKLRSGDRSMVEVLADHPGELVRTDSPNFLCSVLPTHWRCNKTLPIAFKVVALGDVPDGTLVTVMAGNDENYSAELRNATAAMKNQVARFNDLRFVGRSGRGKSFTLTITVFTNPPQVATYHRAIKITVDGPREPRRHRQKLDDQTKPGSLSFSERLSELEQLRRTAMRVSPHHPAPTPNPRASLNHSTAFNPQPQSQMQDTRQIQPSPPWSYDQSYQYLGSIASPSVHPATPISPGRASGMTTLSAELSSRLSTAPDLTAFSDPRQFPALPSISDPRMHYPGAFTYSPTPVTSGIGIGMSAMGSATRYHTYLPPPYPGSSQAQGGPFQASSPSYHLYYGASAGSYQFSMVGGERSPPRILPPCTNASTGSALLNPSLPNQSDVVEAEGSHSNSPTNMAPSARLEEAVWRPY
Sequence,ETS1 binding intensity (ETS1 [1]),RUNX1 binding intensity (RUNX1 [2]),ETS1 binding intensity (ETS1 [3]),RUNX1 binding intensity (RUNX1 [4])
GCCACTATTTCCTGCCTTCTGCGGCTGAGAGTCCCA,981,1220,997,3520
AACTAGGCTTTTCTTTCCTGTGGTCCTTAAGGAGGC,461,929,329,1020
TCCCTTACCTTCCTGCTGCCACCAAACCACCAAACC,460,2510,1040,3260
TAAAGAAACAGGATGACTGTGGTTTACTGCGAGCAT,500,830,1000,1150
TCTTGCCCGGGTCGGAAATGGTGGTCACGAGCGCTT,1110,772,1600,991
ATAGAAACTACAGGAAATACTGTGGTCAGGTTTTGA,2770,822,9500,1380
TCTCGTCCGGTCCTTGCTCCCCCTCCCCGCAGCGCT,637,1090,790,1980
GCATCATCACTTCCTGTTGTGGGCAGTCGTTGCCTG,3300,843,5100,2360
TTTCTGAAACCCTCAGGATGTGGGTTTTCACACTGT,1310,800,6900,1100
TCTAACGCTGAAGGAGGATGTGGTTTCCTATTGGAC,1770,880,11500,2110
AGCTTGCGCAGGAAGTCTGCGGCAGGAGGGCGTCCT,1920,687,2760,908
GGAGGGGAGCAGGAAGCTGAGGTTTTGTGAGTCAGA,1090,753,2490,1070
ACCTTCGCCGGATGCTGTGGCTGAAACCACAGCATT,2480,994,13300,1980
CGAGCTCGGTGTTCCGCTTTTTGTGGGCCGGGTGGG,467,1080,478,903
CTGCCCACCGGAAACGATGGCGCGAGGCCGCAGAGC,6160,728,7790,1660
CCTGGGCAAGGCCGGATGCCTGTGGCTTCCAGGCTG,2880,685,3350,1060
AAAGCAAAGTCAAGAGGATGTGGTGACCAATTCTGC,1320,685,2860,855
CCGCGCCGCTTCCTCCAGACACCGCAAGGGGGTGCT,325,893,446,1660
GACATCTTCCGGTTGCTACAGGTTACGGCGGTTGCT,2700,778,2640,1640
CCGGTCCGCTCGCCGGAAATGCGGGCTCTCCTGCCG,8400,815,10400,1240

Sequence,ETS1 binding intensity (ETS1 [1]),RUNX1 binding intensity (RUNX1 [2]),ETS1 binding intensity (ETS1 [3]),RUNX1 binding intensity (RUNX1 [4])
AGGCAAACTACAGGAAGATCCTGCCCGCAACTTGGT,454,785,2160,931
AACTTCCGAGGGAACTAACTGGTTTTAACCACATTG,367,886,923,1190
CATGCGTCACCTTCCTGTGTGGTCAGCAGTGCTTGC,383,915,468,1420
GCACTTCCGGAGCCGGGCGTCTACAGACCGCGGCCA,868,804,1050,2190
TTGTGCTTCCTGCTCATGAGATTGCTAGCGGTTACT,491,803,707,1190
TTGGTCAGCCTGCTTCCGGCTGTGGCTTCAGTTAGT,1770,774,1920,1420
CAGAGAGAGGCCACATCCCTGTGGTCACACATACCC,428,980,590,1030
CCGTACTTCCGCTTTACTCAGATTTTGGACCGCGGG,1810,1490,1780,3640
TCTGTCGCACATCCGGTGTGAGCTGCGGGGCGGTGG,7930,753,10600,1640
GCTCCCTGGACAGGATGTGGTGCCGAGTAAACAGCT,4470,645,5380,1410
TGCAATCAGGAAGCCTGCCCCTCTAGAACCACAAAA,540,882,1210,892
CCTCTTGGTTTCCTGTCCCTCACCACAAGAAGCAGT,625,1540,1520,4520
CCAAAAACCCCAGGAGGATGTGGTGAGGAGGGAAGG,1110,831,2590,1040
ACTACAGGAGGAAACTACAGCCTAAACCACATGCAA,510,975,1010,892
ACGGTGTGTCTCATTTCCTGTGGGTAACAGGCACCA,2120,935,3240,1720
TTGCACACGTGGGCGGGAAGTGGTTAAGCGGCCTCA,1020,725,4280,1210
AGCGCCACACTTCCGCTTTGCGGCAGTGTGCGCCCC,3490,730,3280,1890
GAAATGAGAGAACGGAAACCACAAGTCAAGGGGCTT,1460,3620,2790,4480
CTCGTGGGTGCCGGAAGTGGAGGCGGTTGGTGGGGT,15200,707,15900,1410
TTGGAGGCGGAAACAGGCACCGAAAGCGGTGGAAGT,2150,717,2120,854

# Source: the supplement of paper PMC10681739
